Data taken from PubChem BioAssay AID720706 (Broad Institute, 2013).
Values joined by “and” are separate entries in the source; they are usually repeats but may differ in a detail not shown here. Identical values can stand only once. Hit rate of the full screen: of about 350,000 compounds, about 5,500 (1.6%) were called active.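 The calls were made as follows: active = significant combined selectivity score with lowered wild-type GFP, culture density cut under 30%, mutant RFP and density less affected; inactive = any of these conditions unmet.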 For the sample, actives were picked, then their nearest neighbours and some compounds at random.

Assay: GFP drop in mixed WT/humanized-ribosome E. coli culture – GFP/RFP fluorescence, OD600, single point, bacterial rRNA inhibitor project, primary screen (AID 720706)
Conditions: E. coli WT GFP vs humanized-ribosome RFP mutants, 24 h; GFP signal change (wild-type ribosome): stronger effect = lower value, DMSO median 0, no signal -100; OD600 change: measured here: OD600 growth, DMSO median 0, no signal -100; RFP signal change: measured here: RFP humanized mutant strains, DMSO median 0, no signal -100, concentration not given here

Compound	GFP signal change (wild-type ribosome)	OD600 change	RFP signal change
COc1ccc(NCCc2ccccn2)cc1	12.7% (inactive)	10.1%	9.18%
Cc1snc(SCc2c(F)cccc2Cl)c1C#N	-4.85% (inactive)	-10.8%	-3.63%
CC(C)(C)NC(=O)NC(=O)CN1CCC(Cc2ccccc2)CC1	-31.9% (active)	-22.7%	-1.62%
C[C@@H]1CN([C@@H](C)CO)S(=O)(=O)c2ccc(Br)cc2O[C@@H]1CN(C)C(=O)C1CCCCC1	-5.25% (inactive)	-9.29%	0.015%
Cc1nn(-c2ccccc2)c(Cl)c1/C=N/NC(=O)c1nn(C)cc1[N+](=O)[O-]	-30.3% (active)	4.85%	0.73%
COc1ccccc1-c1cnc2c(c1)C(=O)N([C@@H](C)CO)C[C@@H](C)[C@@H](CN(C)C(=O)c1cccnc1)O2	4.96% (inactive)	-0.255%	-1.54%
O=C(N/N=C/c1ccco1)c1ccc(NC(=O)C2CC2)cc1	33.5% (inactive)	14.7%	3.89%
CC(C)NC(=O)Nc1ccc2c(c1)C(=O)N([C@@H](C)CO)C[C@H](C)[C@H](CN(C)C(=O)Nc1ccc(F)cc1)OCCCC[C@@H](C)O2	9.43% (inactive)	11.5%	-1.2%
O=C(c1cccs1)N1CCC(c2nc3ccccc3s2)CC1	-27.6% (inactive)	-25.9%	9.84%
CNC[C@@H]1Oc2ccc(NS(=O)(=O)c3c(C)noc3C)cc2CC(=O)N([C@@H](C)CO)C[C@@H]1C	1.9% (inactive)	3.17%	1.62%
COc1cccc(NC(=O)C2CCCN(c3ncnc4c3nc3n4CCCCC3)C2)c1 (stereo not given)	-27.7% (inactive)	-29.9%	-2.84%
COC(=O)c1cc(C)sc1NC(=O)CC1Nc2ccccc2NC1=O (stereo not given)	-18.4% (active)	-7.76%	12.5%
COC(=O)c1c(C(=O)OC)c2n(c1C)CCS2	-22.3% (active)	-9.31%	-5.79%
COc1ccc(C2=NN(C(=O)c3ccccc3C(=O)O)C(c3ccccc3O)C2)cc1 (stereo not given)	-9.01% (inactive)	-19.6%	-2.39%
COc1ccccc1N1CCN(Cc2ccc(OC)c3ccccc23)CC1	-21.9% (active)	-8.32%	-3.95%
N#C[C@H]1[C@@H](c2ccc(C#CC3CCCC3)cc2)[C@H](CO)N1C(=O)Nc1ccc(F)cc1	-20.3% (inactive)	-36.1%	20.2%
CC(C)NC(=O)N(C)C[C@H]1Oc2ccc(N)cc2CC(=O)N(C)C[C@H]1C	1.15% (inactive)	1.28%	-1.08%
COc1ccc(CNC(=O)COC(=O)c2ccc(C)c(S(=O)(=O)N3CCOCC3)c2)cc1OC	-1.36% (inactive)	-0.45%	4.29%
CO[C@H]1CN(C)C(=O)c2ccc(NC(=O)CC(F)(F)F)cc2OC[C@@H](C)N(C(=O)c2ccccc2F)C[C@@H]1C	3.23% (inactive)	1.55%	3.46%
O=C(Cc1cccs1)N/N=C/c1ccc(OCc2ccccc2)cc1	6.88% (inactive)	-2.65%	-8.12%
Cc1ccc(C(=O)Nc2ccccc2-c2ccccc2)cc1S(=O)(=O)Nc1ccccc1	-14.3% (inactive)	-30.9%	-8.24%
COc1ccccc1NC(=O)N[C@H]1CC[C@@H](CCn2cc(C3(O)CCCC3)nn2)O[C@@H]1CO	-0.097% (inactive)	0.829%	-2.3%

Compound	GFP signal change (wild-type ribosome)	OD600 change	RFP signal change
COc1ccccc1NC(=O)N1C[C@@H]2[C@H](c3ccccc31)[C@H](CO)N2CC1CCOCC1	0.276% (inactive)	-6.98%	0.913%
CCc1c(C)c2ccc(OC3CCCCC3=O)cc2oc1=O (stereo not given)	1.77% (inactive)	-3.25%	1.07%
O=C(CCC(=O)c1cccs1)Nc1nc2ccccc2s1	-21.4% (active)	-16.4%	-0.615%
O=C1COc2ccc(C(=O)COC(=O)C3CC(O)CN3S(=O)(=O)c3ccc(Cl)cc3)cc2N1 (stereo not given)	-11.8% (inactive)	-8.3%	1.61%
CN1c2ccc([N+](=O)[O-])cc2C(C)(C)C12C=Cc1cc(C(=O)O)ccc1O2 (stereo not given)	-34.2% (active)	-21.4%	-10.7%
C/C=C/c1ccc([C@@H]2[C@H](CO)N(CC3CCCC3)C23CN(C(=O)CC2CC2)C3)cc1	-14.4% (inactive)	-40%	32.6%
Cc1ccc(CSc2nsc(C)c2C#N)cc1	-24.5% (active)	-7.04%	-1.18%
CO[C@@H]1CN(C)C(=O)c2cc(NC(=O)NC3CCCCC3)ccc2OC[C@@H](C)N(C(C)=O)C[C@H]1C	1.07% (inactive)	3.15%	-0.812%
CCCN1C[C@H](C)[C@H](OC)CN(C)C(=O)c2cc(NC(=O)NC3CCCC3)ccc2OC[C@H]1C	-0.637% (inactive)	8.41%	2.12%
O=C(Nc1ccc(F)cc1)N1CC(=O)N2[C@H](CO)[C@H](c3ccc(C#Cc4ccccc4)cc3)[C@H]2C1	-32.4% (inactive)	-57.1%	29%
C/C=C/c1ccc(C2[C@H]3CNC[C@@H]2N3Cc2cccc(OC)c2)cc1 (stereo not given in full)	-0.328% (inactive) and 2.3% (inactive)	8.38% and 9.5%	6.71% and 2.48%
C[C@@H]1CN([C@H](C)CO)C(=O)c2cc(NS(=O)(=O)c3ccc(F)cc3)ccc2O[C@@H]1CN(C)S(C)(=O)=O	3.23% (inactive)	5.12%	-0.699%
C[C@@H]1CN([C@@H](C)CO)S(=O)(=O)c2ccc(-c3cccc(C(=O)N(C)C)c3)cc2O[C@@H]1CN(C)C(=O)Nc1ccccc1	-9.2% (inactive)	-5.97%	-2.53%
CCCn1c(NC(=O)C23CC4CC(CC(O)(C4)C2)C3)nc2ccccc21	-30.1% (inactive)	-35.7%	3.93%
Cc1nc2ccc(NC(=O)c3cccc(S(=O)(=O)N4CCOCC4)c3)cc2s1	-8.91% (inactive)	-4.27%	-0.693%
C=C(C)COc1ccc(-c2ncncc2-c2ccc(OC)cc2)c(O)c1	-11.6% (inactive)	-10.7%	-1.31%
COc1cc(/C=C/C(=O)OCC(=O)c2ccccc2)cc(OC)c1OC	-32.8% (inactive)	-28.1%	-5.92%
COc1ccc(-n2c(SCC(=O)NCc3ccco3)nnc2-c2c[nH]c3ccccc23)cc1	-0.435% (inactive)	-16.1%	3.4%
COc1ccccc1N1CCN(/N=C/c2ccc(O)cc2O)CC1	2.04% (inactive)	0.96%	-2.29%
CC(/C=N/NC(=O)c1cc(-c2ccc3ccccc3c2)n[nH]1)=C\c1ccco1	-18.4% (active)	-4.31%	6.39%
CC(NC(=O)c1ccccc1)C(=O)OCC(=O)Nc1cccc(S(=O)(=O)N2CCCC2)c1 (stereo not given)	-2.56% (inactive)	4.84%	-0.0785%
Cc1ccc(C(=O)NC(=S)NCc2cccnc2)cc1	-23.8% (inactive)	-23.8%	5.91%

Compound	GFP signal change (wild-type ribosome)	OD600 change	RFP signal change
O=C(CNC(=O)Cc1ccccc1)N=Nc1c(O)[nH]c2ccc(Br)cc12	-1.63% (inactive)	10%	0.336%
Cc1ccc(CNC(=O)c2cc(-c3ccccc3C)n(CC3CC(c4cccc([N+](=O)[O-])c4)=NO3)n2)cc1 (stereo not given)	6.99% (inactive)	10.7%	-2.49%
O=C(Cc1ccc(Cl)cc1)NC1CCS(=O)(=O)C1 (stereo not given)	-9.2% (inactive)	1.76%	1.96%
COc1ccccc1C#Cc1ccc2c(c1)O[C@H](CN(C)Cc1cccnc1)[C@@H](C)CN([C@H](C)CO)S2(=O)=O	-5.86% (inactive)	-7.99%	4.04%
CC(C)NC(=O)NCC[C@H]1CC[C@@H](NS(=O)(=O)c2ccc(Oc3ccccc3)cc2)[C@@H](CO)O1	-0.321% (inactive)	-25.1%	-2%
CCS(=O)(=O)N1Cc2cc(C(=O)N(C)C)nc(-c3cccc(-c4ccc(C#N)cc4)c3)c2[C@H]1CCO	1.6% (inactive)	-8.16%	0.491%
CCC(C)(C)NC(=O)/C=C/c1cc(OC)c(OC)c(S(=O)(=O)N2CCc3ccccc32)c1	25% (inactive)	13.4%	-10.2%
O=C(OCC(=O)c1cccs1)c1ccc([N+](=O)[O-])o1	9.6% (inactive)	5.51%	1.76%
C[C@@H]1CN([C@@H](C)CO)S(=O)(=O)c2ccc(C#Cc3cccnc3)cc2O[C@@H]1CN(C)C	11% (inactive)	15.5%	0.337%
C[C@@H]1CN([C@@H](C)CO)S(=O)(=O)c2ccc(-c3ccncc3)cc2O[C@@H]1CN(C)C(=O)C1CCC1	-1.91% (inactive)	0.625%	-1.44%
CCC(CC)c1nnc(NC(=O)C2CCN(C(=O)c3ccco3)CC2)s1	-22.2% (active)	-16.6%	-5.86%
COc1ccccc1S(=O)(=O)N[C@@H]1CC[C@H](CCn2cc(C3CCCC3)nn2)O[C@H]1CO	1.1% (inactive)	3.92%	-3.27%
O=C(c1cccs1)N(Cc1cc2ccccc2[nH]c1=O)CC1CCCO1 (stereo not given)	-0.275% (inactive)	-2.27%	-1.32%
COc1cc(/C=C/C(=O)N2CCc3ccccc3C2)cc(OC)c1OC	-21.8% (active)	-16.9%	0.83%
COc1ccc(Cn2c(-c3ccc(Cl)cc3)c[n+]3ccccc23)cc1	-31.8% (active)	-12.7%	10%
O=C(C[C@H]1CC[C@@H]2[C@H](COC[C@@H](O)CN2Cc2cccc(-c3ccncc3)c2)O1)N1CCOCC1	-1.04% (inactive)	0.357%	-4.81%
C[C@@H]1CN([C@H](C)CO)C(=O)c2cc(NS(C)(=O)=O)ccc2O[C@H]1CN(C)C(=O)Nc1cccc2ccccc12	2.55% (inactive)	10.8%	2.43%
CCCN1C[C@@H](C)[C@@H](OC)CN(C)C(=O)c2cc(NC(=O)NC3CCCCC3)ccc2OC[C@H]1C	2.68% (inactive)	4.16%	-1.33%
COc1ccc2c3c([nH]c2c1)[C@@H](CO)N(C(=O)CC1CC1)CC31CCN(Cc2cccnc2)CC1	1.59% (inactive)	3.97%	3.46%
CC(=O)Nc1cccc2c1O[C@@H](CN(C)C(C)=O)[C@@H](C)CN(C)C2=O	-0.3% (inactive)	2.46%	-0.39%
COc1ccc(C(C)=O)cc1COc1ccc(Cl)c(C)c1	-21% (active)	2.55%	1.65%
